Test results reported in ChEMBL document CHEMBL3433997, “St. Jude Leishmania screening dataset” (2016).

These compounds were tested against Solute carrier family 2, facilitated glucose transporter member 1 (Homo sapiens) (UniProt P11166) (assay: ST_JUDE_LEISH: Cytotoxicity at 2uM final concentration against transgenic Leishmania Mexicana promastigotes LmGLUT1 that are glucose transport deficient and complemented with the human glucose transporter GLUT1. Activity is measured by DNA content using SYBR green in vitro).
Solute carrier family 2, facilitated glucose transporter member 1 (Homo sapiens), sequence (P11166 whole entry): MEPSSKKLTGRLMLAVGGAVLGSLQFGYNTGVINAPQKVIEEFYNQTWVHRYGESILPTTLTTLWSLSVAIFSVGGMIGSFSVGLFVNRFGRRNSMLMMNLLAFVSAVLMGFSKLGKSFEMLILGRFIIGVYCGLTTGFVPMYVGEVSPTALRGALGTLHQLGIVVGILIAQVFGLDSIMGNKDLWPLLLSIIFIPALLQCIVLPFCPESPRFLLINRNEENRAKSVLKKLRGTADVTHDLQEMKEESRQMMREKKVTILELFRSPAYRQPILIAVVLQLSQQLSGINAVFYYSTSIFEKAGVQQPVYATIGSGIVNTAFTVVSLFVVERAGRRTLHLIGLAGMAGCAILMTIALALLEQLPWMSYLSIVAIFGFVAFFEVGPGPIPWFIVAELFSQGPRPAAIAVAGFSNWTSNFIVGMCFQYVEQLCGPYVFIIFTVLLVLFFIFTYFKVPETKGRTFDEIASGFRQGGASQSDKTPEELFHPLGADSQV
Type: functional

| Compound | inhibition |
| --- | --- |
| Brc1cc2c(cc1C=NNc1nc(=Nc3ccccc3)[nH]c(=Nc3ccccc3)[nH]1)OCO2 | 3.97% |
| O=C(/C=C/c1ccc2ccccc2c1)NCC1(c2ccc(-c3ccccc3)cc2)CCOCC1 | 2.52% |
| CCN(CC)CCN(Cc1ccc(-c2ccc(C(F)(F)F)cc2)cc1)C(=O)Cn1c(SCc2ccc(F)c(F)c2F)nc(=O)c2c1CCC2 | 2.57% |
| COc1ccc2ncc(F)c(CCN3C4CCC3CC(NCc3cc5c(cn3)OCS5)C4)c2n1 (stereo not given) | 32.5% |
| CCOC(=O)CC[C@H](NC(=O)c1ccc(NS(=O)(=O)c2ccc(-c3cnc(N)[nH]c3=O)cc2)cc1)C(=O)OCC | 4.2% |
| COc1cccc(CNC(=O)NC2CCN(c3ccnc(Nc4ccc(F)cc4)n3)C2)c1 (stereo not given) | -1.2% |
| c1cc(C2=NC3CCCCC3N2)ccc1OCCCOc1ccc(C2=NC3CCCCC3N2)cc1 (stereo not given) | 7.04% |
| NC1CCN(Cc2ccc(-c3cccc(-c4nc5ccccc5[nH]4)c3)cc2)C1 (stereo not given) | 5.49% |
| O=C(Nc1cccc(-c2ccc(-c3nc4ccccc4[nH]3)cc2)c1)c1cnn2cccnc12 | -0.77% |
| COc1ccc(N2CCN(CCCOc3ccc(NC(=O)c4cc(Cl)cc(Cl)c4)cc3)CC2)c(OC)c1 | 6.5% |
| O=C(Nc1ccccc1C(F)(F)F)Nc1nn(Cc2c(F)cccc2Cl)cc1Br | 5.53% |
| CCCCN(CCCC)CCC(O)C(=Cc1ccc(Cl)cc1Cl)c1ccc(C(F)(F)F)cc1N (stereo not given) | -0.65% |
| COc1ccc(N(c2nc(-c3cc(Cl)ccc3Cl)cs2)C2CCNC2)cc1 (stereo not given) | 4.89% |
| CN(C(=O)c1ccc(Br)cc1)c1ccccc1[N+](=O)[O-] | -1.57% |
| CCCCCCCN(Cc1ccc(OC(C)(C)C(=O)OCC)cc1)C(=O)Nc1ccc(Cl)cc1OCC | 3.65% |
| COc1ccccc1C1CCN(C2CCC(NC(=O)/C=C/c3ccc(C(F)(F)F)cc3)CC2)CC1 (stereo not given) | 1.41% |
| O[C@H]1[C@H](OCc2ccc(-c3ccccc3)cc2)CC[C@@H]1N1CCCCC1 | 0.73% |
| CC1CN(c2ncc(-c3ccc(CNC4Cc5ccccc5C4)cc3)cn2)CC(C)N1 (stereo not given) | 2.69% |
| CC(C)(C)c1ccc(-c2cc3c(ccc4nc(N)nc(N)c43)[nH]2)cc1 | 1.02% |
| Cc1nc2ccccc2c(=O)n1NCc1ccc(Cl)c(Cl)c1 | -1.5% |
| COc1ccc(C=Cc2cc(=N)c3ccccc3[nH]2)cc1 | 3.18% |
| CN(C)CC(=O)Nc1cccc(Nc2nccc(NCC(O)c3ccccc3)n2)c1 (stereo not given) | 1.36% |
| Fc1ccc(COc2ccc(Nc3ncnc4ccc(I)cc34)cc2Cl)cc1 | 20.3% |
| COC(=O)C(Cc1ccccc1)C(CSCc1ccc(OC)cc1)C(=O)N[C@@H](C(=O)OC(C)(C)C)c1ccc(C(C)(C)C)cc1 (stereo not given in full) | 4.24% |
| O=C(CCNc1ccnc(NCCc2ccc(F)cc2)n1)Nc1ccccc1 | 3.86% |
